According to PubChem BioAssay (EPA / NIEHS):
Several values for one entry are separate records, joined by “and”; a condition that tells them apart may be missing. Equal entries are not always repeated. Results filed as inconclusive are left out. Some structures have more than one record in an assay (separate samples or runs), and their calls can disagree. Activity calls are given as the source filed them. How the source made its calls: active means hit-call score of the fitted dose curve at least 0.9, where 1 is the maximum; inconclusive means response in the unintended direction; inactive means score below 0.9.

Assays:
[1] = biological target: rat CYP2A2, Cyp2a2 (gene 24895) (UniProt P15149); test: NVS_ADME_rCYP2A2: NovaScreen (NVS) CYP450-related Enzyme Activity (ADME) Assay for rat CYP2A2 (AID 2283116)
rat CYP2A2, Cyp2a2 (gene 24895), sequence (P15149 whole entry, looked up): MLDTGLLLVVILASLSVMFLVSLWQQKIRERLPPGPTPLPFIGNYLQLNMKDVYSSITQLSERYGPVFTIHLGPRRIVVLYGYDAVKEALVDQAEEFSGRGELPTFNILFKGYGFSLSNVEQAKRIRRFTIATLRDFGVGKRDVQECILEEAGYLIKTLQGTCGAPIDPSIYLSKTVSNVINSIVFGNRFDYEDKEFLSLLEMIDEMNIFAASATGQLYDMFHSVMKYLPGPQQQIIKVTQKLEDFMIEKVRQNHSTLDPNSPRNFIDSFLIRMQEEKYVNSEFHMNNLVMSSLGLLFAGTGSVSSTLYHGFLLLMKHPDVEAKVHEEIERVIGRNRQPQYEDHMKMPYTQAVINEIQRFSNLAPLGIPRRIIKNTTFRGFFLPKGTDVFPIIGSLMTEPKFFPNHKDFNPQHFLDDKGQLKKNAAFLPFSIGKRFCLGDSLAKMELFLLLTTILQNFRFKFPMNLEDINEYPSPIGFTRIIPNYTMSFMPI
Method in brief: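 Compounds first tested in duplicate at 10 uM, then in singleton concentration series up to 20 uM when over threshold. Activity of the recombinant enzyme read by fluorescence at 0.2 h, normalised to acetonitrile vehicle.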

[2] = biological target: rat CYP2C11, Cyp2c11 (gene 29277) (UniProt P08683); test: NVS_ADME_rCYP2C11: NovaScreen (NVS) CYP450-related Enzyme Activity (ADME) Assay for rat CYP2C11 (AID 2283118)
rat CYP2C11, Cyp2c11 (gene 29277), sequence (P08683 whole entry, looked up): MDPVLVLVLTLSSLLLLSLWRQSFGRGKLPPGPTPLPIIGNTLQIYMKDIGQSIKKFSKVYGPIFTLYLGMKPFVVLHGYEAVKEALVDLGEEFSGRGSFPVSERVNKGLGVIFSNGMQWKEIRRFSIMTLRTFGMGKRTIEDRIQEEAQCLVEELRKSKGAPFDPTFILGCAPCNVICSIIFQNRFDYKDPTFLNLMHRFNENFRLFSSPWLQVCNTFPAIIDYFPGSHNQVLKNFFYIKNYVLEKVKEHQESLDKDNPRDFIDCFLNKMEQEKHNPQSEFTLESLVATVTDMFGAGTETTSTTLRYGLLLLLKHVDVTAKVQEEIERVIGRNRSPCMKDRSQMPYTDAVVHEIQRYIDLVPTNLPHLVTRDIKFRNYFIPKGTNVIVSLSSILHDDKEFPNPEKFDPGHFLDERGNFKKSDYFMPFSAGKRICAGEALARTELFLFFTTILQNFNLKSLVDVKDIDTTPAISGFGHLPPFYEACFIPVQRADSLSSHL
Method in brief: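 Screened first at 10 uM in duplicate, hits followed by concentration-response. Recombinant rat enzyme activity monitored by fluorescence 0.33 h post-dosing, normalised to acetonitrile negative control.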

[3] = biological target: rat CYP2C12, Cyp2c12 (gene 25011) (UniProt P11510); test: NVS_ADME_rCYP2C12: NovaScreen (NVS) CYP450-related Enzyme Activity (ADME) Assay for rat CYP2C12 (AID 2283119)
rat CYP2C12, Cyp2c12 (gene 25011), sequence (P11510 whole entry, looked up): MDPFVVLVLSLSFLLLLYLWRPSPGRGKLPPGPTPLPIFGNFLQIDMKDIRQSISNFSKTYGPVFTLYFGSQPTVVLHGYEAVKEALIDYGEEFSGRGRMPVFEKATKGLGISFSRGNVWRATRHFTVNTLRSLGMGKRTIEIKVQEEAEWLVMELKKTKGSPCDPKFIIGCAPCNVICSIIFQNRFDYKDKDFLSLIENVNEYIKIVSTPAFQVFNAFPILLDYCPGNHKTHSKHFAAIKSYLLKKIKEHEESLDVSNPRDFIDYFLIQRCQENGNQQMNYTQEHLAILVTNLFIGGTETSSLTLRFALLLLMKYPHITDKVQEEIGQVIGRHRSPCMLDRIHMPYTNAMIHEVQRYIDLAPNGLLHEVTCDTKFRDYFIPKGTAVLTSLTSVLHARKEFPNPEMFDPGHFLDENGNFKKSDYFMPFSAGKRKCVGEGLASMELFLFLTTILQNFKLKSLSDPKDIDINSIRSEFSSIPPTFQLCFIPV
Method in brief: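 Fluorescent-substrate turnover by recombinant rat CYP2C12, measured at 0.5 h, normalized to acetonitrile vehicle. Chemicals screened first at a single 10 uM concentration in duplicate, with concentration series for actives.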

[4] = biological target: rat CYP2D1, Cyp2d1 (gene 266684) (UniProt P10633); test: NVS_ADME_rCYP2D1: NovaScreen (NVS) CYP450-related Enzyme Activity (ADME) Assay for rat CYP2D1 (AID 2283122)
rat CYP2D1, Cyp2d1 (gene 266684), sequence (P10633 whole entry, looked up): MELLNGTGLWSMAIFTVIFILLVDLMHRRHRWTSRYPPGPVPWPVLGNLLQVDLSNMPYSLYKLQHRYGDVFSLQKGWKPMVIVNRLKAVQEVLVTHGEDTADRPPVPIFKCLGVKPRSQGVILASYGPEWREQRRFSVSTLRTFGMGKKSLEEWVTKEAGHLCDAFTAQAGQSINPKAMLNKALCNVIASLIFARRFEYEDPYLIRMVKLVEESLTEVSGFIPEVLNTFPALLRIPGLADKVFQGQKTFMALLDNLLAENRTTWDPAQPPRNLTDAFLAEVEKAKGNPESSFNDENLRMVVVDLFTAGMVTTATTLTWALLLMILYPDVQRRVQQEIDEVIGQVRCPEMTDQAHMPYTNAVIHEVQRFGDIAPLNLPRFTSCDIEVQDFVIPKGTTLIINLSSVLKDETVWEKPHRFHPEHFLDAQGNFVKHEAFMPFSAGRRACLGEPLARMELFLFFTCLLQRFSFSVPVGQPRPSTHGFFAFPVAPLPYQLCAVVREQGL
Method in brief: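 Rat CYP2D1 enzyme activity measured by fluorescence intensity in a cell-free format, 0.75 h post-dosing, acetonitrile as negative control. Screening at 10 uM in duplicate, with actives followed in concentration series up to 20 uM.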

[5] = test system: rat CYP3A1, gene 25642; test: NVS_ADME_rCYP3A1: NovaScreen (NVS) CYP450-related Enzyme Activity (ADME) Assay for rat CYP3A1 (AID 2283126)
Method in brief: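 Compounds went first at 10 uM duplicate, then to series with 20 uM maximum. Fluorescence from substrate turnover by the recombinant enzyme was measured 0.5 h post-dosing, inhibition scored against acetonitrile vehicle.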

[6] = biological target: Caspase-3 (Homo sapiens) (UniProt P42574); test: NVS_ENZ_hCASP3: NovaScreen (NVS) Enzymatic Assay for human Caspase 3 (CASP3) (AID 2283139)
Caspase-3 (Homo sapiens), sequence (P42574 whole entry, looked up): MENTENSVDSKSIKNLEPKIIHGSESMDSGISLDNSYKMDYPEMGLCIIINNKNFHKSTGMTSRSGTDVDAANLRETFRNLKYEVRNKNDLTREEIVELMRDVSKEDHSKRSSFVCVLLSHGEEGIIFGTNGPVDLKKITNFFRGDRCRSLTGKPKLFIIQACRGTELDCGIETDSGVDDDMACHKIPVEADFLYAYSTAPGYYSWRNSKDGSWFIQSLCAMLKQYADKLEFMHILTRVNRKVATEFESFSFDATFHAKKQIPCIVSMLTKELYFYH
Method in brief: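 Single-concentration screening at 25 uM in duplicate, with concentration-response follow-up to a 50 uM maximum for chemicals passing the threshold. Caspase-3 (human, E. coli-expressed) activity was read as substrate fluorescence after 1 h, with loss of signal relative to DMSO.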

[7] = biological target: human Caspase 10 (CASP10), CASP10 (gene 843) (UniProt Q92851); test: NVS_ENZ_hCASP10: NovaScreen (NVS) Enzymatic Assay for human Caspase 10 (CASP10) (AID 2283133)
Method in brief: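 Fluorescence-intensity enzyme read-out of E. coli-expressed CASP10 activity, 1 h after compound. Single-point duplicates at 25 uM preceded concentration-response testing (top 50 uM) of hits; inhibition expressed as signal loss versus DMSO.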

[8] = biological target: human AKT serine/threonine Kinase 1 (AKT1), AKT1 (gene 207) (UniProt P31749); test: NVS_ENZ_hAKT1: NovaScreen (NVS) Enzymatic Assay for human AKT serine/threonine Kinase 1 (AKT1) (AID 2283138)
human AKT serine/threonine Kinase 1 (AKT1), AKT1 (gene 207), sequence (P31749 whole entry, looked up): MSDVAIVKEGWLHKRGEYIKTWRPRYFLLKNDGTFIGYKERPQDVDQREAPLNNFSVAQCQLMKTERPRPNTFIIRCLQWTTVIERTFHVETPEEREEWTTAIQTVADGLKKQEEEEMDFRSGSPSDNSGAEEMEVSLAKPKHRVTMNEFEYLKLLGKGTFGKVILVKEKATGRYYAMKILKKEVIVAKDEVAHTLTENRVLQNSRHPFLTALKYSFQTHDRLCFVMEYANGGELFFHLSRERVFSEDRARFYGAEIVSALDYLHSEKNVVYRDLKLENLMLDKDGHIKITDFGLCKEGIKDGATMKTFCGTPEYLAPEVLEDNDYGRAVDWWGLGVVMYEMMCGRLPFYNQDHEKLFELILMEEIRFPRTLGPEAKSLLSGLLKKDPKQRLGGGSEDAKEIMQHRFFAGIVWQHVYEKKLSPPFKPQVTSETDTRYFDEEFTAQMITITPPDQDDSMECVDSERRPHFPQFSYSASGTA
Method in brief: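 A biochemical assay with recombinant enzyme and specific substrate, read by fluorescence intensity with mobility-shift separation 1 hour after dosing. Actives from 25 uM duplicate screening were titrated up to 50 uM against DMSO baseline.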

[9] = biological target: human AKT serine/threonine Kinase 2 (AKT2), AKT2 (gene 208) (UniProt P31751); test: NVS_ENZ_hAKT2: NovaScreen (NVS) Enzymatic Assay for human AKT serine/threonine Kinase 2 (AKT2) (AID 2283141)
Method in brief: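 Cell-free fluorescence/electrophoretic mobility shift readout of recombinant human AKT2 activity, 1 h after chemical dosing. Duplicate primary screen at 25 uM, then singleton concentration-response up to 50 uM; loss of signal versus DMSO baseline.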

[10] = test system: rat CYP2C6, gene 293989; test: NVS_ADME_rCYP2C6: NovaScreen (NVS) CYP450-related Enzyme Activity (ADME) Assay for rat CYP2C6 (AID 2283120)
Method in brief: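 Compounds first tested in duplicate at 10 uM, hits (e.g. 30% inhibition) re-run in singleton dose series to a 20 uM top concentration. Enzyme activity of recombinant rat CYP2C6 measured via fluorescent substrate turnover after 1 h; acetonitrile baseline.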

[11] = biological target: rat CYP2D2, Cyp2d26 (gene 25053) (UniProt P10634); test: NVS_ADME_rCYP2D2: NovaScreen (NVS) CYP450-related Enzyme Activity (ADME) Assay for rat CYP2D2 (AID 2283124)
rat CYP2D2, Cyp2d26 (gene 25053), sequence (P10634 whole entry, looked up, canonical isoform): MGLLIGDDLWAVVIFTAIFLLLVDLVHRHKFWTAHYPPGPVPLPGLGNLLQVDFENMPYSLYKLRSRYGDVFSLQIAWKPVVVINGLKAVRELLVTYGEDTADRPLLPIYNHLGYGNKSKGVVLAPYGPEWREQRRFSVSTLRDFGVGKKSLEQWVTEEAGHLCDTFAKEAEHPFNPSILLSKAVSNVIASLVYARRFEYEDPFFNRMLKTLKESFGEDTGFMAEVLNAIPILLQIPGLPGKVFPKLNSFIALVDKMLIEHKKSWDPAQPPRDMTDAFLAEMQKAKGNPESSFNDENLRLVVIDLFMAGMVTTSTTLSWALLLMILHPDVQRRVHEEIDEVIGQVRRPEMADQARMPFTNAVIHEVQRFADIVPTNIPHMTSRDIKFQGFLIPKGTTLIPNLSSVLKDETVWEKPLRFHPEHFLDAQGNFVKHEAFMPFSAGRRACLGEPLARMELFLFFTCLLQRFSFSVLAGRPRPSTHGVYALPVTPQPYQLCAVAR
Method in brief: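 Single-concentration duplicate testing at 10 uM, followed by concentration-response (top 20 uM) for chemicals passing threshold. Enzyme activity of the recombinant rat isoform measured by fluorescence after 0.75 h, acetonitrile as baseline.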

[12] = biological target: human Acetylcholinesterase (AChE), ACHE (gene 43) (UniProt P22303); test: NVS_ENZ_hAChE: NovaScreen (NVS) Enzymatic Assay for human Acetylcholinesterase (AChE) (AID 2283129)
Method in brief: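 Actives from a duplicate single-point screen (25 uM) were followed up in concentration series. Enzyme activity read by absorbance (colorimetric) 0.33 hour after dosing, cell-free, normalized to DMSO, with loss of signal scored.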

[13] = test system: rat CYP2B1, gene 24300; test: NVS_ADME_rCYP2B1: NovaScreen (NVS) CYP450-related Enzyme Activity (ADME) Assay for rat CYP2B1 (AID 2283117)
Method in brief: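 Cell-free fluorescence enzyme assay, recombinant rat CYP2B1, 0.75 h after dosing. Single-concentration duplicates at 10 uM preceded concentration series (max 20 uM) for actives; acetonitrile as negative-control baseline.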

[14] = biological target: rat CYP3A2, Cyp3a2 (gene 266682) (UniProt P05183); test: NVS_ADME_rCYP3A2: NovaScreen (NVS) CYP450-related Enzyme Activity (ADME) Assay for rat CYP3A2 (AID 2283128)
rat CYP3A2, Cyp3a2 (gene 266682), sequence (P05183 whole entry, looked up): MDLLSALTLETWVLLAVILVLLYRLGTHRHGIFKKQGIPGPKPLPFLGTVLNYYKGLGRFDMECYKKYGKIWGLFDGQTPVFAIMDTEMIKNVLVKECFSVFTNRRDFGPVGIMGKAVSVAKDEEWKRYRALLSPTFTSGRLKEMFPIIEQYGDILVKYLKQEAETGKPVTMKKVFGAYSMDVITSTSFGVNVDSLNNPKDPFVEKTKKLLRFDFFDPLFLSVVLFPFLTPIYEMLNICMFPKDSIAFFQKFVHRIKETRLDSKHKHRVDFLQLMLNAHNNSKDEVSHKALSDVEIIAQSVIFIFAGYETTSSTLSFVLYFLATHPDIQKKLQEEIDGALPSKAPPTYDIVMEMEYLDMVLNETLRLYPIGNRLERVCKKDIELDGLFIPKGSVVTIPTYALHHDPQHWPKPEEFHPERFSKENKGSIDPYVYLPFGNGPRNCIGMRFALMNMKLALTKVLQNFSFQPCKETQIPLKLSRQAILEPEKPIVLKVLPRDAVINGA
Method in brief: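 Fluorescence readout of extracted rat CYP3A2 activity 0.5 h post-dose, acetonitrile as negative control. Single-point testing in duplicate at 10 uM, followed by concentration series to a 20 uM maximum for actives.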

[15] = biological target: human AMP-activated Protein Kinase, alpha 1 (AMPKa1), PRKAA1 (gene 5562) (UniProt Q13131); test: NVS_ENZ_hAMPKa1: NovaScreen (NVS) Enzymatic Assay for human AMP-activated Protein Kinase, alpha 1 (AMPKa1) (AID 2283130)
human AMP-activated Protein Kinase, alpha 1 (AMPKa1), PRKAA1 (gene 5562), sequence (Q13131 whole entry, looked up): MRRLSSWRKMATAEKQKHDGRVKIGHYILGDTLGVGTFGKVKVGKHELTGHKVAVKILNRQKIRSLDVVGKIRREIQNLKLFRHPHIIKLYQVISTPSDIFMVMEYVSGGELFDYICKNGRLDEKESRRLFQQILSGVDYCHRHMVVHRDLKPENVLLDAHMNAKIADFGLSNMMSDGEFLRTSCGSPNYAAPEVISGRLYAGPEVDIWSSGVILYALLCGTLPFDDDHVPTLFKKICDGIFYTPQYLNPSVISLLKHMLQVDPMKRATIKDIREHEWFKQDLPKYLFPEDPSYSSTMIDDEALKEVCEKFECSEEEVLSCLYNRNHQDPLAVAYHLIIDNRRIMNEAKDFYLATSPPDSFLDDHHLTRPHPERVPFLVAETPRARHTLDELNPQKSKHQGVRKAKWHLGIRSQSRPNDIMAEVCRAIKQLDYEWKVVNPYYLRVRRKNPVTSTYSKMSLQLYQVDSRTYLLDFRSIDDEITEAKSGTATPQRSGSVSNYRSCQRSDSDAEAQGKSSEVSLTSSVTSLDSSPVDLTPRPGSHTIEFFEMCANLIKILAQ
Method in brief: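 Compounds were screened in duplicate at 25 uM, and those reaching ~30% inhibition were titrated up to 50 uM. The enzyme was recombinant human AMPKα1, and kinase turnover was read by fluorescence/mobility shift 1 h post-dosing as loss of signal versus DMSO.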

[16] = biological target: human Acid Phosphatase 1 (ACP1), ACP1 (gene 52) (UniProt P24666); test: NVS_ENZ_hACP1: NovaScreen (NVS) Enzymatic Assay for human Acid Phosphatase 1 (ACP1) (AID 2283136)
human Acid Phosphatase 1 (ACP1), ACP1 (gene 52), sequence (P24666 whole entry, looked up): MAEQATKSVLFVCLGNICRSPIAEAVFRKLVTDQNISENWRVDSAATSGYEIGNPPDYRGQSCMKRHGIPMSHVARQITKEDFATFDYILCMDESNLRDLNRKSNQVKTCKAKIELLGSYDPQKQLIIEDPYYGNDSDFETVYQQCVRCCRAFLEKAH
Method in brief: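 Cell-free fluorescence read-out of phosphatase activity, substrate and product separated by mobility shift, taken 1.5 h after compound addition; protein produced in Sf9. Single 25 uM duplicate screen, followed by concentration series for actives, scored as signal loss relative to DMSO.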

[17] = biological target: human Beta-secretase (BACE), BACE1 (gene 23621) (UniProt P56817); test: NVS_ENZ_hBACE: NovaScreen (NVS) Enzymatic Assay for human Beta-secretase (BACE) (AID 2283140);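 further: hits are inhibitors that reduce fluorescent substrate signal versus DMSO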
human Beta-secretase (BACE), BACE1 (gene 23621), sequence (P56817 whole entry, looked up): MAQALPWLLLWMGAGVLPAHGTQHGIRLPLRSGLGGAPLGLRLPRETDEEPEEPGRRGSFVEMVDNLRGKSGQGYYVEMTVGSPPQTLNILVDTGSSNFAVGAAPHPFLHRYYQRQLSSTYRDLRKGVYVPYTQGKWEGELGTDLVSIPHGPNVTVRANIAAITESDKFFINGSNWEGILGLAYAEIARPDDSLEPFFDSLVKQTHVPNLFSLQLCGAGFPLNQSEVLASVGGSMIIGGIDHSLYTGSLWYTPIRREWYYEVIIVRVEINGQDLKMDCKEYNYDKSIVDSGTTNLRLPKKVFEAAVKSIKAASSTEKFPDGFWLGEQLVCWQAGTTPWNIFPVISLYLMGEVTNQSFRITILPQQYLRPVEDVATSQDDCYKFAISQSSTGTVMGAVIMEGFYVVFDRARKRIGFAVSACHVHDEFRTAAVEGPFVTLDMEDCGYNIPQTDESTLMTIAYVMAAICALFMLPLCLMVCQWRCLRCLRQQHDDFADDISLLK
Method in brief: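 Enzyme activity of SF9-produced BACE1 is measured cell-free by fluorescence, 1 hour post dosing, normalised to DMSO. Screening used 25 uM in duplicate, with concentration-response follow-up for actives.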

Measured: AC50

CCOC1Oc2ccc(OS(C)(=O)=O)cc2C1(C)C (stereo not given)
inactive: [4] | [6]
active: [1] 6.21 µM | [2] 4.18 µM | [3] 2.33 µM | [5] 6.95 µM

COC(=O)c1ccccc1S(=O)(=O)NC(=O)N(C)c1nc(C)nc(OC)n1
inactive: [8] | [9]
active: [7] 6.07 µM

CC(C)N(C(=O)COc1nnc(C(F)(F)F)s1)c1ccc(F)cc1
active: [2] 6.6 µM | [10] 7.85 µM | [11] 10 µM | [5] 7.94 µM | [12] 16.5 µM

CCOCN(C(=O)CCl)c1c(C)cccc1CC
active: [10] 10 µM

CC(C)(C)C(O)/C(=C\c1ccc(Cl)cc1Cl)n1cncn1 (stereo not given)
active: [1] 0.0195 µM | [13] 0.0164 µM | [2] 0.369 µM | [3] 1.25 µM | [4] 0.603 µM | [11] 0.837 µM | [5] 0.631 µM | [14] 0.669 µM

Cc1[nH]c(=O)n(C(C)(C)C)c(=O)c1Cl
active: [4] 3.45 µM

CCCN(CCOc1c(Cl)cc(Cl)cc1Cl)C(=O)n1ccnc1
active: [1] 0.00934 µM | [13] 0.0338 µM | [2] 0.0766 µM | [3] 4.58 µM | [10] 0.166 µM | [4] 1.22 µM | [11] 0.159 µM | [5] 0.549 µM | [14] 1.39 µM

CNC(=O)CSP(=S)(OC)OC
inactive: [8]
active: [10] 4.77 µM | [14] 5.06 µM

COP(=S)(OC)Oc1ccc(SC)c(C)c1
active: [10] 1.83 µM

Oc1cc(Cl)ccc1Oc1ccc(Cl)cc1Cl
active: [11] 10 µM | [17] 25.5 µM and 28.2 µM and 7.92 µM | [9] 41.4 µM
inactive: [15] | [16] | [17]

CC(C)(C)C(O)C(Oc1ccc(Cl)cc1)n1cncn1 (stereo not given)
inactive: [15] | [16]
active: [1] 0.32 µM | [13] 5.58 µM | [2] 4.45 µM | [5] 5.65 µM | [14] 8.09 µM
